Key:
Experiment in all cases: phenotypically active (imaging signature differs from DMSO and reproducible) at any of 0.3-9 uM (binary (1 = active, 0 = inactive)); higher = active
Conditions in all cases: treatment time: 24 h
[1] = system: A549-ACTB-RAB5A
Summary of the method: (§1)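 Phenotypic activity depended on meeting both a deviation and a reproducibility criterion. The fifteen gene-edited A549, HepG2 and WPMY1 reporter lines were treated at 0.3, 1, 3 or 9 µM for 24 h, four wells each, then imaged live with features normalised to solvent control wells. Deviation required ≥3 of 4 wells past the 95th percentile of control Euclidean distances, and reproducibility a median replicate Pearson correlation above the 95th percentile of non-replicates.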

[2] = system: A549-CANX-COX4
Summary of the method: as §1

[3] = system: A549-GM130-SQSTM1
Summary of the method: as §1

[4] = system: A549-TP53BP1-CLTA
Summary of the method: as §1

[5] = system: A549-TUBA1B-RELA
Summary of the method: as §1

[6] = system: HepG2-ACTB-RAB5A
Summary of the method: as §1

[7] = system: HepG2-CANX-COX4
Summary of the method: as §1

[8] = system: HepG2-GM130-SQSTM1
Summary of the method: as §1

[9] = system: HepG2-TP53BP1-CLTA
Summary of the method: as §1

[10] = system: HepG2-TUBA1B-RELA
Summary of the method: as §1

[11] = system: WPMY1-ACTB-RAB5A
Summary of the method: as §1

[12] = system: WPMY1-CANX-COX4
Summary of the method: as §1

[13] = system: WPMY1-GM130-SQSTM1
Summary of the method: as §1

[14] = system: WPMY1-TP53BP1-CLTA
Summary of the method: as §1

[15] = system: WPMY1-TUBA1B-RELA
Summary of the method: as §1

Measured: phenotypically active

NCC1(CC(=O)O)CCCCC1 [gabapentin]
inactive: [1] 0 | [2] 0 | [3] 0 | [4] 0 | [5] 0 | [6] 0 | [7] 0 | [8] 0 | [9] 0 | [10] 0 | [11] 0 | [12] 0 | [13] 0 | [14] 0 | [15] 0

CC[N+](CC)(CCCNC1=CC(=O)C(NCCC[N+](CC)(CC)Cc2ccccc2)=CC1=O)Cc1ccccc1 [Benzoquinonium dibromide]
inactive: [1] 0 | [2] 0 | [3] 0 | [4] 0 | [5] 0 | [6] 0 | [7] 0 | [8] 0 | [9] 0 | [10] 0 | [11] 0 | [12] 0 | [13] 0 | [14] 0 | [15] 0

C[C@@H]1CN([C@H]2CC[C@](C#N)(c3ccc(F)cc3)CC2)CC[C@]1(C(=O)O)c1ccccc1 [levocabastine]
inactive: [1] 0 | [2] 0 | [3] 0 | [4] 0 | [5] 0 | [6] 0 | [7] 0 | [8] 0 | [9] 0 | [10] 0 | [11] 0 | [12] 0 | [13] 0 | [14] 0 | [15] 0

CC[C@H]1C2C[C@H]3[C@@H]4N(C)c5ccccc5[C@]45C[C@H](C2[C@H]5O)N3[C@@H]1O (stereo not given in full) [Ajmaline]
inactive: [1] 0 | [2] 0 | [3] 0 | [4] 0 | [5] 0 | [6] 0 | [7] 0 | [8] 0 | [9] 0 | [10] 0 | [11] 0 | [12] 0 | [13] 0 | [14] 0 | [15] 0

Cc1ccc(C[N+](C)(C)C)o1 [5-Methylfurmethiodide]
inactive: [1] 0 | [2] 0 | [3] 0 | [4] 0 | [5] 0 | [6] 0 | [7] 0 | [8] 0 | [9] 0 | [10] 0 | [11] 0 | [12] 0 | [13] 0 | [14] 0 | [15] 0

Oc1ccc2c3c1O[C@H]1[C@@H](O)CC[C@@]4(O)[C@@H](C2)N(CC2CCC2)CC[C@]314 [nalbuphine]
inactive: [1] 0 | [2] 0 | [3] 0 | [4] 0 | [5] 0 | [6] 0 | [7] 0 | [8] 0 | [9] 0 | [10] 0 | [11] 0 | [12] 0 | [13] 0 | [14] 0 | [15] 0

CCCC(C)C1(CC)C(=O)N=C(S)NC1=O (stereo not given) [thiopental]
inactive: [1] 0 | [2] 0 | [3] 0 | [4] 0 | [5] 0 | [6] 0 | [7] 0 | [8] 0 | [9] 0 | [10] 0 | [11] 0 | [12] 0 | [13] 0 | [14] 0 | [15] 0

COc1ccc2c(c1OC)C(=O)O[C@@H]2[C@H]1c2cc3c(cc2CCN1C)OCO3 [Hydrastine]
inactive: [1] 0 | [2] 0 | [3] 0 | [4] 0 | [5] 0 | [6] 0 | [7] 0 | [8] 0 | [9] 0 | [10] 0 | [11] 0 | [12] 0 | [13] 0 | [14] 0 | [15] 0

N#CC(CCN1CCC(C(=O)O)(c2ccccc2)CC1)(c1ccccc1)c1ccccc1 [difenoxin]
inactive: [1] 0 | [2] 0 | [3] 0 | [4] 0 | [5] 0 | [6] 0 | [7] 0 | [8] 0 | [9] 0 | [10] 0 | [11] 0 | [12] 0 | [13] 0 | [14] 0 | [15] 0

O=C(O)CC[N+](=O)[O-] [3-Nitropropionic acid]
inactive: [1] 0 | [2] 0 | [3] 0 | [4] 0 | [5] 0 | [6] 0 | [7] 0 | [8] 0 | [9] 0 | [10] 0 | [11] 0 | [12] 0 | [13] 0 | [14] 0 | [15] 0

CC(C)[C@H]1C(=O)O[C@@H]2CCN3CC=C(COC(=O)[C@](C)(O)[C@@]1(C)O)[C@H]23 [Trichodesmine]
inactive: [1] 0 | [2] 0 | [3] 0 | [4] 0 | [5] 0 | [6] 0 | [7] 0 | [8] 0 | [9] 0 | [10] 0 | [11] 0 | [12] 0 | [13] 0 | [14] 0 | [15] 0
